Assay results from publication PMC4336329 (PLoS ONE, 2015).
Hit rate of the full screen: of about 310,000 compounds, about 14,000 (4.5%) showed an effect of 50% or more. The effect is printed as a negative number. The sample as a whole holds a higher share of strong results than the screen did.

target: human ether-à-go-go-related gene (hERG) potassium channel (human, UniProt Q12809); test: primary screen, population patch clamp on CHO cells stably expressing hERG; higher = less effect of the substance
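Note: peak tail current of the secondary pulse compared with the same well before compound.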

Sequence of human ether-à-go-go-related gene (hERG) potassium channel (Q12809 whole entry, looked up): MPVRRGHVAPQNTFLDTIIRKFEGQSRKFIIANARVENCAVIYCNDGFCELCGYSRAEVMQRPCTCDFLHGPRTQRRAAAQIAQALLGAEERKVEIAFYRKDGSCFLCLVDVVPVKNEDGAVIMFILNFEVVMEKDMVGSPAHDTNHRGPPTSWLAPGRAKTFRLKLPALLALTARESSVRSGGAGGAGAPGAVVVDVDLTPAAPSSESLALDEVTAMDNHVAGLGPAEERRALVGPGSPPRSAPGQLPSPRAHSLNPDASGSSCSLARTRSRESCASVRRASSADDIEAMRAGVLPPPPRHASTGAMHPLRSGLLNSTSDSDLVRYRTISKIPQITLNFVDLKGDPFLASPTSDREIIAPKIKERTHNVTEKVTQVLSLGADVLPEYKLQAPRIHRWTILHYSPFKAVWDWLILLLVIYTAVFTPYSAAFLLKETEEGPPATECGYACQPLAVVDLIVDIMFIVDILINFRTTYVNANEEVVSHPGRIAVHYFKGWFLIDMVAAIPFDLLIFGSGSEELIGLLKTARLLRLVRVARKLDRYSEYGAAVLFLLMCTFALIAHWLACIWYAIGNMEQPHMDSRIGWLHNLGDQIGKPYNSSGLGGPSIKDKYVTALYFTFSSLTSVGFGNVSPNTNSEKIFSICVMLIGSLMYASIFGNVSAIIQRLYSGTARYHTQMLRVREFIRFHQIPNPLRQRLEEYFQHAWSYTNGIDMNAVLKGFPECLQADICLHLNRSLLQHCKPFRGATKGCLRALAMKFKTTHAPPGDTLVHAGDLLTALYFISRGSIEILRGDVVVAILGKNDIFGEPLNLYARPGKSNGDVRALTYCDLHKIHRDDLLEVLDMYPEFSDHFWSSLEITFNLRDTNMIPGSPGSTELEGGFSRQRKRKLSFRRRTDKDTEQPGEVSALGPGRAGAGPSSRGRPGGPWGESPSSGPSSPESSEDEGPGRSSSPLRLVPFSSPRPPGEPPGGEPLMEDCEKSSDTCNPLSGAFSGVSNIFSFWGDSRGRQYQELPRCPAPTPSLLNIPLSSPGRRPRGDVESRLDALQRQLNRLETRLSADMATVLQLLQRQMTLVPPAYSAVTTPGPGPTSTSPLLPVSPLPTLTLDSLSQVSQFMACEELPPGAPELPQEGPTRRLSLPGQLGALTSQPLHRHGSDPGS

Row | Compound | hERG current change (%, negative = inhibition) at 10uM
1 | CC(C)c1ccc(S(=O)(=O)N2CCC(C(=O)NCC3(N(C)C)CCCCC3)CC2)cc1 | -54.4%
2 | Brc1ccc2c(c1)OCCOCCOc1cc(Br)ccc1OCCOCCOCCO2 | -4.86%
3 | O=C(O)c1cccc(Nc2ncnc3ccccc23)c1 | 17.3%
4 | CSCC[C@H](NC(=O)N1CCn2c1nc1ccccc12)C(=O)NCc1ccco1 | -19.1%
5 | COc1ccc(C(=O)Nc2ccnn2C2CCN(C(=O)c3cccnc3)CC2)cc1 | 12.3%
6 | Cc1ccc(C)c(CN2CCC(CNC(=O)Nc3ccc(Cl)cc3)CC2)c1 | -68.6%
7 | O=C(NC1CCCC1)c1cc2c(=O)n3ccccc3nc2s1 | -9.33%
8 | NC(=O)NN=C1C2CCCC1C(c1ccccc1)NC2c1ccccc1 (stereo not drawn) | -7.17%
9 | O=C(/C=C/c1ccc(Cl)cc1)N1CCN(c2ccccn2)CC1 | -32.3%
10 | O=C(CN1C(=O)CSc2ccc(S(=O)(=O)N3CCOCC3)cc21)NCc1cccnc1 | 6.4%
11 | C=CCN1C(=O)/C(=C/C=C2/N(CC)c3ccc(S(=O)(=O)N(C)C)cc3N2CC)SC1=S | -56%
12 | CN(C)S(=O)(=O)c1cccc(NC(=O)CSc2nc3ccccc3[nH]2)c1 | -22.2%
13 | C/C(=N/OCc1ccc(Br)cc1)c1ccccn1 | 6.29%
14 | CNC(=O)/C(C#N)=C/c1ccc(-c2ccccc2[N+](=O)[O-])o1 | 8.72%
15 | O=C(N/N=C/c1ccc2c(c1)OCO2)/C(=C/c1ccc2c(c1)OCO2)NC(=O)c1ccccc1 | -20.7%
16 | COc1ccc(C(=O)/C=C/C(=O)N(Cc2ccccc2)C(C(=O)NC2CCCCC2)c2ccncc2)c(O)c1 (stereo not drawn) | -19.3%
17 | CCn1c(SCc2cc(=O)[nH]c3ccccc23)nnc1C1CC1 | 8.48%
18 | CC(C)CNC(=S)NC1CC2CCCC(C1)N2Cc1cccs1 (stereo not drawn) | -34.8%
19 | CC(=O)N1CCN(c2nc(-c3cccs3)nc3ccccc23)CC1 | -63.2%

Row | Compound | hERG current change (%, negative = inhibition) at 10uM
20 | COc1ccc(-c2[nH]ncc2CN(C)Cc2cccnc2)c(F)c1 | -1.66%
21 | CN(C)S(=O)(=O)N1CCC(c2ccc(F)cc2)C(COc2ccc3c(c2)OCO3)C1 (stereo not drawn) | 10.2%
22 | Cc1ccc(SCCNC(=O)c2ccc(CN3CCOCC3)cc2)cc1 | -32.6%
23 | FC(F)Oc1ccc(NC(=S)NCc2cccnc2)cc1 | -2.69%
24 | c1ccc(CCC2CCCCN2Cc2nc(-c3ccc4c(c3)OCO4)no2)nc1 (stereo not drawn) | -55.7%
25 | c1ccc(Oc2cccc(OCCCCN3CCCC3)c2)cc1 | -78.3%
26 | Clc1ccc(-c2csc(=Nc3cccnc3)n2CCCn2ccnc2)cc1Cl | -67.3%
27 | Cc1ccc2nc3c(c(C(=O)OC4CCOC4=O)c2c1)CCCC3 (stereo not drawn) | -0.191%
28 | CCN1CCN(C(c2ccc(C(F)(F)F)cc2)c2ccc3cccnc3c2O)CC1 (stereo not drawn) | -25.3%
29 | O=C(Nc1ccc(Cl)c(Cl)c1)N1CCCCCC1 | 2.82%
30 | CC(C)N(CCn1cnc2c([nH]c3ccccc32)c1=O)C(C)C | -68.1%
31 | CC(=O)CCC(=O)N1CCC(n2nccc2NC(=O)c2ccccc2C)CC1 | 9.06%
32 | Cc1cc(S(=O)(=O)NCCc2ccccc2)ccc1-n1cnnn1 | -17.1%
33 | COc1cccc(-c2nn3c(-c4cccc(C)c4)nnc3s2)c1 | 17.5%
34 | COc1ccc2occ(C(=O)c3ccccc3)c2c1 | -15.3%
35 | CC1CCCN(c2nc3c(c(=O)n(C)c(=O)n3C)n2Cc2ccccc2)C1 (stereo not drawn) | -40.9%
36 | CCOC(=O)c1cnn(-c2cc(Oc3ccccc3C)ncn2)c1N | 14.4%
37 | c1ccc(C2(CNc3ccccn3)CCCC2)cc1 | -70.3%
38 | CCOC(=O)Cc1csc(NC(=O)c2ccc(S(=O)(=O)N(CCOC)CCOC)cc2)n1 | -1.25%

Row | Compound | hERG current change (%, negative = inhibition) at 10uM
39 | CN(C)c1ccc(-c2nnc(-c3cccnc3)o2)cc1 | 7.04%
40 | Cc1cccc(N2CCN(C(=O)C3CCCCC3)CC2)c1C | -24.8%
41 | OCC1(CCc2ccccc2)CCCN(CCCC(F)(F)F)C1 (stereo not drawn) | -51.7%
42 | CCCC(c1nnnn1C(C)(C)C)N1CCN(C(=O)c2ccco2)CC1.Cl (stereo not drawn) | -12.8%
43 | COc1ccc2oc(C(=O)N3CCc4ccccc43)c(C)c2c1 | 15.1%
44 | CC1=C(C(=O)OCC(C)C)C2(O)C(=O)c3ccccc3C2(O)N1 (stereo not drawn) | 3.4%
45 | Cc1cc(O)c(-c2ccno2)cc1Cl | 13%
46 | CCN(CC)CCNC(=O)c1cn(CC)c2ccc(S(=O)(=O)N3CCc4ccccc4C3)cc2c1=O | -59.4%
47 | CCOc1cccc(CN2CCCC(CNC(=O)c3cccc(OC)c3OC)C2)c1 (stereo not drawn) | -9.11%
48 | CCN(CC)C(=O)Cn1cc(S(=O)(=O)CC(=O)Nc2ccc3c(c2)OCCO3)c2ccccc21 | -9.47%
49 | CC(C)N(Cc1ccccc1)C(=O)CN1C(=O)COc2ccc(S(=O)(=O)NC3CCCC3)cc21 | -36.1%
50 | Cc1c(CCC(=O)O)c(=O)oc2cc(OCc3ccccc3F)ccc12 | 27.4%
51 | CC(/C=C/c1ccco1)=N\NC(=O)CNc1cccc(C)c1 | 18.1%
52 | Cl.c1ccc(C(OCCN2CCNCC2)c2ccccc2)cc1 | -11.9%
53 | C=CCN(C(=O)C1CC(=O)N(C2CCCC2)C1)c1nc(-c2ccc(S(C)(=O)=O)cc2)cs1 (stereo not drawn) | -47.1%
54 | O=C(Nc1cc(C(F)(F)F)ccc1N1CCCCC1)c1ccco1 | 21.2%
55 | O=C(CSC1CN(C(c2ccccc2)c2ccccc2)C1)N/N=C/c1ccccc1 | 1.64%
56 | O=C(C[n+]1ccc(/C=C/c2ccccc2)cc1)c1ccc2c(c1)OCCO2.[Br-] | -50.2%
57 | Cc1ccc(C)c(Nc2cc(C)nc(-c3ccccc3O)n2)c1 | 15%
